{
  "source": "PubChem BioAssay AID651871",
  "about": "(Sanford-Burnham Center for Chemical Genomics, 2012)",
  "note": "Several values for one entry are separate records, joined by “and”; a condition that tells them apart may be missing. Identical values can stand only once.",
  "data": [
    {"test_system": "H9c2", "assay": "protection of cardiomyocytes from stress damage, SAR follow-up, cell-based, panel, H9c2 and HL-1, ATP luminescence, set 2 (AID 651871);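 also: cells exposed to stressor for 2 h before ATP readout; reference of the scale not given here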", "details": "H9c2/HL-1 cardiomyocytes, H2O2 oxidative stress, with H2O2, run 2, at 79 µM (top of the series)", "values": [
      {"compound": "COc1ccc2c(c1OC)C(=O)N1c3ccccc3C(=O)N(Cc3cccc(Cl)c3Cl)C21", "note": "(centres undefined)", "activity (protection/inhibition)": "101% and 61%"},
      {"compound": "COc1ccc2nc(-c3cc(OC)c(OC)c(OC)c3)cc(C(=O)NCC(=O)Nc3ccc(C(C)=O)cc3)c2c1", "activity (protection/inhibition)": "122% and 100%"},
      {"compound": "COc1cc(-c2cc(C(=O)Nc3cccc(C(=O)NCc4ccccc4)c3)c3ccccc3n2)cc(OC)c1OC", "activity (protection/inhibition)": "119%"},
      {"compound": "CCOC(=O)c1cccc(NC(=O)CNC(=O)c2cc(-c3cc(OC)c(OC)c(OC)c3)nc3ccccc23)c1", "activity (protection/inhibition)": "114%"}
    ]}
  ]
}
